Results taken from PubChem BioAssay AID1347383 (Zoeller Lab, School of Medicine, Boston University, 2020).
Activity calls are given as the source filed them.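 How the source made its calls: active means cell survival after UV exposure 2 SD above solvent-only control wells at 10 µM, confirmed on one or two repeats; inactive means the rest.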

experiment: protection of CHO cells from pyrene-fatty acid UV killing, primary screen, phospholipid biosynthesis inhibitor project, ZR-82 cells, Analyticon library, screen 2 (AID 1347383); conditions: ZR-82 CHO cells, CellTiter Blue, at 10 µM, peroxisome-deficient CHO-K1 variant, with DGAT-1, DGAT-2 and ACAT inhibitors;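 further: survival reflects blocked phospholipid synthesis cutting uptake of the phototoxic fatty acid; compound and fatty acid exposure 3 h then viability read next day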

Question: Which outcome does the source give for CCCCCC(O)CC(O)CC(=O)O (centres undefined) here?
Answer: inactive

Question: With CC1NC(=O)c2ccccc2NC1=O (centres undefined) as the compound, how does the outcome read?
Answer: inactive

Question: With CC1(C)C(=O)C=CC2(C)C1CC(O)C1(C)C3=CCC(c4ccoc4)C3(C)CCC21 (centres undefined) as the compound, how does the outcome read?
Answer: inactive

Question: With O=C1CC2OC(C(O)c3ccccc3)C(O1)C2O (centres undefined) as the compound, how does the outcome read?
Answer: inactive

Question: For COc1c(O)cc([C@@H]2Oc3cc(O)cc(O)c3C[C@@H]2O)cc1O, which outcome is on record?
Answer: inactive

Question: With CC1(C)CC(O)CC2(C)OC(=O)C=C12 (centres undefined) as the compound, how does the outcome read?
Answer: inactive

Question: With CCC(C)C(=O)O[C@H]1CCC=C2C=C[C@H](C)[C@H](CC[C@@H](O)C[C@@H](O)CC(=O)O)[C@H]21 (some centres undefined) as the compound, how does the outcome read?
Answer: inactive

Question: Which outcome does the source give for CC(=O)NC1C=CC(CCC(NC(C)=O)C(=O)O)C=C1 (centres undefined) here?
Answer: inactive

Question: With C[C@@H]1O[C@@H](Oc2c(-c3ccc(O)cc3)oc3cc(O)cc(O)c3c2=O)[C@H](O)[C@H](O)[C@H]1O as the compound, how does the outcome read?
Answer: inactive

Question: With OC1C(c2ccccc2)CCC(O)(c2ccccc2)C1O (centres undefined) as the compound, how does the outcome read?
Answer: inactive

Question: With CC(C)=CCc1cc(C(=O)/C=C/c2ccc(O)cc2)c(O)cc1O as the compound, how does the outcome read?
Answer: inactive

Question: For C[C@@H]1C[C@@H](O)C2[C@@](C)(CO)CCC[C@]2(C)[C@@]1(O)CCc1ccoc1 (some centres undefined), which outcome is on record?
Answer: inactive

Question: For COc1cc(C2OC(c3ccc(O)c(OC)c3)C(C)C2C)ccc1O (centres undefined), which outcome is on record?
Answer: active

Question: For C=C1C[C@H](O)C[C@]2(C)CC[C@@H](C(C)(C)O)CC12 (some centres undefined), which outcome is on record?
Answer: inactive

Question: With CC(=O)CCCCCCCCNC(C)=O as the compound, how does the outcome read?
Answer: inactive

Question: Which outcome does the source give for Nc1ncnc2c1ncn2[C@@H]1O[C@H](CO)C[C@H]1O here?
Answer: inactive

Question: With COc1cc(/C=C/c2cc(O)cc(O)c2)ccc1O as the compound, how does the outcome read?
Answer: inactive

Question: For COc1c(OC)c(O)c2c3c(cc4ccccc42)NC(=O)c13, which outcome is on record?
Answer: inactive

Question: Which outcome does the source give for CNC(=O)Oc1ccc2c(c1)[C@]1(C)CCN(C)[C@@H]1N2C here?
Answer: inactive

Question: With Oc1ccc([C@@H]2Oc3cc(O)cc(O)c3C[C@@H]2O)cc1 as the compound, how does the outcome read?
Answer: inactive

Question: Which outcome does the source give for CC(=O)OC1C(O)C2C(C)C3=CC(=O)OC3(O)CC2C2(C)CCCC(C)(CO)C12 (centres undefined) here?
Answer: inactive

Question: Which outcome does the source give for CC(CO)C1CCC2(C)CC3C(CO)CC(O)C3C(C)(O)CC=C12 (centres undefined) here?
Answer: inactive

Question: For C[C@]12CC(=O)C3C[C@@]1(O)OC(O2)[C@H]3COC(=O)c1ccccc1, which outcome is on record?
Answer: inactive

Question: With C/C=C/C1=C(Cl)C(=O)[C@@H](O)[C@@]1(O)C(=O)OC as the compound, how does the outcome read?
Answer: inactive

Question: Which outcome does the source give for C=C1CCC2OC(=O)C(C)=C2C2C1C13OC1(CC(C)C3=O)C1OC21C (centres undefined) here?
Answer: inactive

Question: With COc1ccc(-c2coc3cc(O)ccc3c2=O)cc1O as the compound, how does the outcome read?
Answer: inactive

Question: Which outcome does the source give for CC1=CC2C3C(C(C)=C4C3[C@@](C)(O)CC[C@H]3[C@H](C)C(=O)O[C@H]43)C13C2[C@@](C)(O)CC[C@H]1[C@H](C)C(=O)O[C@@H]13 (some centres undefined) here?
Answer: inactive

Question: Which outcome does the source give for Cn1c2c(O)c(O)ccc2c(=O)c2c(O)cc3c(c21)C=CC(C)(C)O3 here?
Answer: inactive

Question: Which outcome does the source give for COC(=O)C1C(O)CCC2CN3CCc4c([nH]c5ccccc45)C3CC21 (centres undefined) here?
Answer: inactive

Question: With C=C1C(=O)O[C@@H]2C[C@H](C)[C@@]3(O)C=C(C(C)=O)C4(CC3C[C@H]12)C(=O)O[C@H]1C[C@@H](C)C(CCC(C)=O)=CC[C@H]14 (some centres undefined) as the compound, how does the outcome read?
Answer: inactive

Question: With CCCCCCCCCCCc1cc(O)cc(O)c1 as the compound, how does the outcome read?
Answer: inactive

Question: With CC[C@]12CCCN3CCc4c(n(c5ccccc45)C(=O)C1)[C@@H]32 as the compound, how does the outcome read?
Answer: inactive

Question: With O=C(O)COC(=O)CCCCCCCO as the compound, how does the outcome read?
Answer: inactive

Question: For COc1ccc(Cc2nccc3cc(OC)c(OC)cc23)cc1OC, which outcome is on record?
Answer: inactive

Question: Which outcome does the source give for C=C[C@@]1(C)CC[C@@H]([C@H](C)C(=O)CC=C(C)C)O1 here?
Answer: inactive

Question: With O=C(/C=C(O)/C=C/c1ccc(O)cc1)/C=C/c1ccc(O)cc1 as the compound, how does the outcome read?
Answer: inactive

Question: For COc1cc(OC)c2c(c1Cl)OC1(C(=O)C=C(O)C=C1C)C2=O (centres undefined), which outcome is on record?
Answer: inactive

Question: Which outcome does the source give for O=c1ccc2ccc(O[C@@H]3O[C@H](CO)[C@@H](O)[C@H](O)[C@H]3O)cc2o1 here?
Answer: inactive

Question: For C=C1CC[C@@H](C)[C@](C)(CCc2ccoc2)C/C=C\C=C/1C(=O)O, which outcome is on record?
Answer: inactive
